The nature of experiment [1]: qHTS RealTime-Glo MT Cell Viability Assay in HepG2 cells - 40 hour (AID 1224870). Further: nearly all actives have a fitted effect of over 50% in size. In short, it runs like this:
(§1)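 Real-time viability: cells seeded at 600 per well together with NanoLuc and cell-permeant prosubstrate, compounds added after 5 h incubation. Luminescence tracked at 0, 8, 16, 24, 32 and 40 h of exposure.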
(Quantitative high-throughput screening tests each substance at several concentrations.)

The nature of experiment [2]: A CellTox Green Cytotoxicity Assay to monitor cytotoxicity in HEK293 cells - 40 hour (AID 1224871). Further: nearly all actives have a fitted effect of over 45% in size. Further: potency means the concentration at half of the fitted maximal effect. In short, it runs like this:
(§2)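 Tox21 screen in HEK293: membrane-impermeant cyanine dye fluoresces on binding dead-cell DNA; compound pinned 5 h post-seeding, plates held at 37 C, signal read repeatedly through 40 h.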

Experiment [3] is described as follows: qHTS RealTime-Glo MT Cell Viability Assay in HepG2 cells - 8 hour (AID 1224873). Further: nearly all actives have a fitted effect of over 55% in size. In short, it runs like this:
as §1

Experiment [4] in a line: A CellTox Green Cytotoxicity Assay to monitor cytotoxicity in HEK293 cells - 24 hour (AID 1224875). Further: series mostly up to about 77 µM; nearly all actives have a fitted effect of over 45% in size. In short, it runs like this: as §2
A short description of experiment [5]: A CellTox Green Cytotoxicity Assay to monitor cytotoxicity in HepG2 cells - 16 hour (AID 1224876). Further: nearly all actives have a fitted effect of over 45% in size. Further: potency means the concentration at half of the fitted maximal effect. In short, it runs like this: (§3)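 Measurements at 0, 8, 16, 24, 32 and 40 h of treatment captured CellTox Green fluorescence in HepG2 cells that had been co-plated with reagent and preincubated 5 h at 37 C/5% CO2.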
Experiment [6] in a line: qHTS RealTime-Glo MT Cell Viability Assay in HepG2 cells - 32 hour (AID 1224877). Further: nearly all actives have a fitted effect of over 55% in size. An outline of the steps: (§4)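 Compound treatment began 5 h after plating HepG2 cells (600/well) with NanoLuc luciferase and prosubstrate. Plates stayed at 37 C for 40 h; luminescence was captured at six time points, 0 h through 40 h.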
Experiment [7] can be described thus: A CellTox Green Cytotoxicity Assay to monitor cytotoxicity in HEK293 cells - 32 hour (AID 1224881). Further: nearly all actives have a fitted effect of over 40% in size. Further: potency means the concentration at half of the fitted maximal effect. An outline of the steps:
as §2

Experiment [8] is described as follows: A CellTox Green Cytotoxicity Assay to monitor cytotoxicity in HepG2 cells - 0 hour (AID 1224882). Further: nearly all actives have a fitted effect of over 35% in size. An outline of the steps: as §3
A short description of experiment [9]: A CellTox Green Cytotoxicity Assay to monitor cytotoxicity in HEK293 cells - 8 hour (AID 1224884). Further: nearly all actives have a fitted effect of over 35% in size. An outline of the steps:
as §2

Experiment [10] in a line: qHTS RealTime-Glo MT Cell Viability Assay in HepG2 cells - 16 hour (AID 1224885). Further: nearly all actives have a fitted effect of over 50% in size. An outline of the steps:
as §4

Experiment [11] in a line: A CellTox Green Cytotoxicity Assay to monitor cytotoxicity in HEK293 cells - 16 hour (AID 1224888). Further: nearly all actives have a fitted effect of over 35% in size. An outline of the steps: as §2
Experiment [12] in a line: qHTS RealTime-Glo MT Cell Viability Assay in HepG2 cells - 0 hour (AID 1224889). Further: nearly all actives have a fitted effect of over 50% in size. Further: potency means the concentration at half of the fitted maximal effect. An outline of the steps:
as §4

Experiment [13] is described as follows: qHTS RealTime-Glo MT Cell Viability Assay in HEK293 cells - 16 hour (AID 1224872). Further: nearly all actives have a fitted effect of over 50% in size. Further: potency means the concentration at half of the fitted maximal effect. An outline of the steps:
(§5)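 Quantitative high-throughput screen of the Tox21 10K library in HEK293: cells and RealTime-Glo reagents plated together, compound added at 5 h, luminescence monitored through 40 h at 37 C.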

A short description of experiment [14]: A CellTox Green Cytotoxicity Assay to monitor cytotoxicity in HepG2 cells - 24 hour (AID 1224878). Further: nearly all actives have a fitted effect of over 45% in size. Further: potency means the concentration at half of the fitted maximal effect. An outline of the steps:
as §3

The nature of experiment [15]: A CellTox Green Cytotoxicity Assay to monitor cytotoxicity in HepG2 cells - 40 hour (AID 1224879). Further: nearly all actives have a fitted effect of over 40% in size. Further: potency means the concentration at half of the fitted maximal effect. In short, it runs like this: as §3
Experiment [16] can be described thus: qHTS RealTime-Glo MT Cell Viability Assay in HEK293 cells - 0 hour (AID 1224880). An outline of the steps: (§6)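 HEK293 + NanoLuc + prosubstrate, 600 cells/well; 5 h, 37 C/5% CO2; compound 23 nL in DMSO by pintool; 37 C; luminescence read at 0, 8, 16, 24, 32 and 40 h time points.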
The nature of experiment [17]: A CellTox Green Cytotoxicity Assay to monitor cytotoxicity in HepG2 cells - 32 hour (AID 1224883). Further: nearly all actives have a fitted effect of over 50% in size. Further: potency means the concentration at half of the fitted maximal effect. In short, it runs like this:
as §3

Experiment [18] is described as follows: qHTS RealTime-Glo MT Cell Viability Assay in HEK293 cells - 8 hour (AID 1224887). Further: nearly all actives have a fitted effect of over 50% in size. Further: potency means the concentration at half of the fitted maximal effect. An outline of the steps: as §6
Experiment [19] in a line: qHTS RealTime-Glo MT Cell Viability Assay in HEK293 cells - 40 hour (AID 1224874). Further: nearly all actives have a fitted effect of over 50% in size. Further: potency means the concentration at half of the fitted maximal effect. The conditions noted are these: RealTime-Glo luminescence; max response: hits give low values. In short, it runs like this: as §6
Experiment [20] is described as follows: qHTS RealTime-Glo MT Cell Viability Assay in HEK293 cells - 24 hour (AID 1224886). Further: nearly all actives have a fitted effect of over 50% in size. Further: potency means the concentration at half of the fitted maximal effect. In short, it runs like this:
as §5

This is an account of results in PubChem BioAssay (Tox21).

Unmarked numbers belong to inactive results. Inconclusive results are not listed. Active and inactive are the calls of the source. The call rests on the fitted dose curve; in most records, active means well fitted curve in the direction sought with a large enough effect in the repeat runs; inconclusive means weak or mixed curves; inactive means no such curve, though single readings can be large; an effect the other way counts as inactive or inconclusive.
On the % scale 0 is the no-effect control and ±100 the full control effect.

`COC(=O)C(C)N(C(=O)Cc1ccccc1)c1c(C)cccc1C` (configuration not stated): the Potency result in experiment [1], in experiment [2], in [3], in experiment [4], in [5] and in experiment [6] was “inactive” throughout. In addition, the Potency result in [7], in experiment [8], in experiment [9], in experiment [10] and in experiment [11] was “inactive” throughout. Besides, the Potency in [12] is 21.9 µM (active).

On to `CCC(COC(=O)c1cc(OC)c(OC)c(OC)c1)(c1ccccc1)N(C)C` (configuration not stated), for which the Potency result in experiment [1], in experiment [2], in [3], in experiment [4], in experiment [5] and in experiment [6] was “inactive” throughout. Further, the Potency result in experiment [14], in experiment [15], in [16], in experiment [7], in [8] and in experiment [17] was “inactive” each time. In addition, the Potency result in [9], in experiment [10], in [11] and in experiment [12] was “inactive” in each case. In addition, the Potency in experiment [13] and in experiment [18] was 26.8 µM (active) in each case.

`S=C=NCc1ccccc1`: the Potency result in [1], in experiment [3], in [5], in [14], in [16] and in experiment [8] was “inactive” throughout. Moreover, the Potency result in [9], in experiment [10], in experiment [11] and in experiment [12] was “inactive” in each case. Besides, the Potency in [2] was 55.5 µM (active); in experiment [13], 24.8 µM (active); in experiment [19], 44.1 µM (active); in [7], 49.5 µM (active); in experiment [20], 24.8 µM (active).

Take `O=[N+]([O-])c1ccc(F)c([N+](=O)[O-])c1`: the Potency result in [1], in experiment [2], in experiment [3], in experiment [4], in experiment [5] and in experiment [6] was “inactive” in each case. Also, the Potency result in [14], in experiment [15], in [16], in experiment [7], in experiment [8] and in [17] was “inactive” throughout. The Potency entry in experiment [9], in experiment [10], in [11] and in [12] was “inactive” each time.

As for `N#CCC#N`, the Potency entry in experiment [1], in experiment [2], in experiment [3], in experiment [4], in [5] and in experiment [14] was “inactive” in each case. Also, the Potency entry in [16], in experiment [7], in experiment [8], in experiment [17], in experiment [9] and in experiment [10] was “inactive” throughout. In addition, the Potency entry in experiment [18], in experiment [11] and in experiment [12] was “inactive” each time. The max response in [19] was -1.97%.

On to `C=CC(=O)OC(C)(C)C`, for which the Potency result in experiment [1], in experiment [13], in [3], in [4], in experiment [5] and in [6] was “inactive” throughout. The Potency result in [14], in experiment [15], in experiment [16], in [7], in experiment [8] and in experiment [17] was “inactive” each time. Further, the Potency entry in experiment [9], in [20], in [18], in [11] and in experiment [12] was “inactive” throughout. Further, in experiment [19], the max response was 13.5%.

As to `C[C@H]1CNCCc2ccc(Cl)cc21`, the Potency entry in experiment [1], in experiment [13], in [3], in experiment [4], in experiment [5] and in experiment [6] was “inactive” in each case. The Potency entry in experiment [14], in experiment [15], in experiment [16], in experiment [7], in experiment [8] and in [17] was “inactive” each time. For the same molecule, the Potency entry in experiment [10], in experiment [20], in experiment [18], in [11] and in experiment [12] was “inactive” each time. The max response in experiment [19] was -6.61%.

As for `CN1[C@@H]2CC[C@H]1CC(OC(=O)c1cc(Cl)cc(Cl)c1)C2` (some centres not stated), the Potency result in experiment [1], in experiment [13], in experiment [3], in experiment [4], in experiment [16] and in [7] was “inactive” in each case. For the same molecule, the Potency entry in experiment [8], in experiment [9], in experiment [18] and in [11] was “inactive” in each case. Besides, the Potency in experiment [5] was 21.3 µM (active); in experiment [14], 23.9 µM (active); in [15], 23.9 µM (active); in [17], 23.9 µM (active).

`O=C(N[C@H](c1ccccc1)[C@@H]1CN2CCC1CC2)c1c(Cl)ccc(C(F)(F)F)c1Cl`: the Potency result in experiment [1], in experiment [3], in experiment [5], in [8], in experiment [10] and in experiment [18] was “inactive” each time. The Potency result in experiment [12] is “inactive”. In addition, the Potency is 78.8 µM (active) in [13]; 70.2 µM (active) in experiment [19]; 70.2 µM (active) in experiment [15]; 78.8 µM (active) in experiment [7]; 70.2 µM (active) in experiment [20].

Regarding `CCOc1ccc(C(C)(C)COCc2cccc(Oc3ccccc3)c2)cc1`, the Potency entry in [1], in experiment [13], in [3], in [4], in experiment [5] and in [6] was “inactive” each time. For the same molecule, the Potency result in experiment [14], in experiment [15], in experiment [16], in [7], in [8] and in experiment [17] was “inactive” throughout. In addition, the Potency entry in experiment [9], in experiment [10], in experiment [20], in experiment [18] and in [11] was “inactive” throughout. In experiment [19], the max response is 11.2%.

Take `CCOS(C)(=O)=O`: the Potency entry in [1], in experiment [13], in experiment [3], in experiment [4], in experiment [5] and in experiment [14] was “inactive” throughout. The Potency entry in experiment [15], in [16], in [7], in experiment [8], in experiment [17] and in [9] was “inactive” each time. In addition, the Potency result in experiment [10], in experiment [20], in experiment [18], in [11] and in experiment [12] was “inactive” each time. The max response in experiment [19] is -7.66%.

With `O=C(O)c1ccccc1C(=O)Nc1cccc2ccccc12`, the Potency entry in experiment [1], in experiment [13], in experiment [3], in experiment [4], in experiment [5] and in experiment [6] was “inactive” throughout. In addition, the Potency entry in [14], in experiment [15], in experiment [16], in experiment [7], in experiment [8] and in [17] was “inactive” in each case. For the same molecule, the Potency result in experiment [9], in [10], in [18], in experiment [11] and in [12] was “inactive” each time. For the same molecule, the max response in experiment [19] is 18.5%.

As for `Cc1cc(=O)[nH]o1`, the Potency entry in experiment [1], in experiment [13], in experiment [3], in [4], in experiment [5] and in [14] was “inactive” each time. Moreover, the Potency entry in experiment [15], in experiment [16], in [7], in experiment [8], in experiment [17] and in experiment [9] was “inactive” in each case. Also, the Potency entry in experiment [10], in [20], in experiment [18], in experiment [11] and in experiment [12] was “inactive” throughout. Besides, in experiment [19], the max response was 2.1%.

Regarding `Clc1cccc2ccccc12`, the Potency entry in [1], in experiment [13], in experiment [3], in experiment [5], in experiment [6] and in experiment [14] was “inactive” each time. Besides, the Potency entry in [15], in [16], in experiment [8], in experiment [9], in experiment [10] and in experiment [20] was “inactive” each time. Moreover, the Potency entry in [18], in experiment [11] and in experiment [12] was “inactive” each time. For the same molecule, the max response in experiment [19] was -5.43%.

With `C/C=C/C=O`, the Potency result in experiment [1], in [13], in experiment [3], in [4], in [5] and in [6] was “inactive” each time. Besides, the Potency entry in [14], in experiment [15], in experiment [16], in experiment [7], in [8] and in experiment [9] was “inactive” throughout. For the same molecule, the Potency result in [20], in experiment [18], in experiment [11] and in experiment [12] was “inactive” throughout. Moreover, in [19], the max response is 5.18%.

In the case of `C=C(C#N)CCC#N`, the Potency result in experiment [1], in experiment [13], in experiment [3], in experiment [4], in [5] and in experiment [6] was “inactive” throughout. Further, the Potency result in experiment [14], in experiment [15], in [16], in [7], in [8] and in experiment [17] was “inactive” in each case. For the same molecule, the Potency result in experiment [10], in [20], in [18], in experiment [11] and in experiment [12] was “inactive” in each case. The max response in [19] was 5.63%.
